Shown are actives, neighbours in structure and some others; about 7.9% of the full set was active somewhere.
Marburg entry inh = blocks Marburg virus binding to or entry into cells. Marburg virus pseudotyped entry inhibition, cell reporter. Potency, µM (doses to about 37.8 µM), without a hit: top-dose activity change, negative = inhibition, usual class: inhibitors. 300,000 tested, 1.8% active. AID 540276; calls by dose curve; tested in HEK293 cells; note: potency is the fitted concentration of half-maximal effect
Lassa entry inh = Lassa virus entry inhibition. Lassa virus pseudotype entry inhibition, cell reporter. Potency, µM (titrated, usually from 37.9 µM), for the others: at the top dose activity change, negative = inhibition, most hits filed as inhibitors. 300,000 tested, 1.2% active; calls by dose curve; tested in HEK293 cells; note: potency is the fitted concentration of half-maximal effect; nearly all actives have a fitted effect of over 50% in size
HCMV antiviral = blocks human cytomegalovirus replication; 410,000 tested, 4.5% active; activity change, negative = inhibition, % at 57.5 µM; AID 1259415; HFF cells, HCMV-luciferase reporter, 72 h; active compounds read low; in the data active = activity change below about -60%; inconclusive = no clear call, values can overlap the other calls; inactive = above about -39%
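Compounds were evaluated in HFFs infected with an HCMV luciferase reporter virus (MOI 1 PFU/cell). Luciferase in lysates collected 72 h post infection served as the replication measure.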
HCV inh = HCV inhibition | Huh7.5.1 HCVcc-Cre infection, luciferase reporter, 44 h | Potency, µM (titrated, usually from 41.8 µM), for the others: at the highest dose activity change, negative = inhibition, actives largely listed as inhibitors | 340,000 tested, 3.4% active | AID 651820; active = well fitted inhibition curve with a large enough effect; inconclusive = small, poorly fitted or top-dose-only effect, or another doubt; inactive = no such curve, though single readings can be large or run the other way; note: potency is the fitted concentration of half-maximal effect
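A cell-based infection assay in which seeded cells (1,000 per well) receive test compound after 4 h, are inoculated with HCVcc-Cre at approximately 0.5 moi, and are incubated 44 h before luminescence detection.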
FMDV antiviral = antivirals against foot and mouth disease virus | Potency, µM (top dose mostly 57.9 µM), for inactives: top-dose activity change, negative = inhibition, actives largely listed as inhibitors | 410,000 tested, 1.2% active | FMDV antiviral cell-based qHTS | AID 1159524; calls by dose curve; tested in HEK293T cells; note: read-out not given here; potency is the fitted concentration of half-maximal effect; nearly all actives have a fitted effect of over 45% in size
Numbers without * were called inactive; ? = inconclusive; . = not tested or not shown; [ ] = another dose, or the depositor's remark. % is set by controls: 0 for no effect and ±100 for the full control effect.

SMILES	Marburg entry inh	Lassa entry inh	HCMV antiviral	HCV inh	FMDV antiviral
CCN(Cc1ccccc1)C(=O)CN1C(=O)COc2ccc(S(=O)(=O)N3CCOCC3)cc21	.	14%[46.1 µM]	69	.	-3%
O=C(Cc1ccc(Cl)cc1)Nc1ccncc1	?	-17%	?	10µM*	?
Cc1cc(OCC(=O)Nc2ccc(S(=O)(=O)N3CCN(C)CC3)cc2)cc(C)c1Cl	?	-5%	-15	11µM*	-30%
NC1=NC2C(N=C(Br)N2[C@@H]2O[C@H]3COP(=O)(O)O[C@@H]3[C@@H]2O)C(=O)N1 (some centres undefined)	.	.	.	.	-14%
O=C1C=CC2C3C(=O)N(c4ccccc4)C(=O)C3C1N2Cc1ccccc1 (centres undefined)	?	25µM*	-78*	?	10µM*
O=c1cc(C(Cl)(Cl)Cl)oc2c1ccc1ccccc12	2.1µM*	?	-105*	?	14µM*
Cc1ccc(-c2nnc(Nc3ccc4c(c3)OCO4)c3ccccc23)cc1S(N)(=O)=O	?	-28%	-73*	?	37%
CCn1c(C)nc2cc(NS(=O)(=O)c3ccccc3)cc(C(=O)N3C[C@@H](C)O[C@@H](C)C3)c21	.	.	.	.	-5%
COc1cc(/C=C2\SC(=Nc3ccccc3OC)NC2=O)ccc1O	?	?	-12	-25%	7%
NC(=O)CC(NC(=O)c1ccccc1)c1ccc(NC2CCCCCCC2)c([N+](=O)[O-])c1 (centres undefined)	.	.	-99*	-21%	?
CCn1c2ccccc2c2cc(/C=N/NC(=O)c3ccccc3)ccc21	12µM*	?	-21	?	-17%
Cn1cc(C=CC(=O)O)c2nccnc21	.	.	-62*	.	-8%
COc1ccc(-c2ccc(CN3C(CC(C)C)C(=O)N(Cc4cn(CCC5OCCO5)nn4)CCS3(=O)=O)cc2)cc1OC (centres undefined)	?	.	-62*	.	-15%
COC(=O)c1ccc(NC(=O)CC2Nc3cc(C)c(C)cc3NC2=O)cc1 (centres undefined)	12%[46.1 µM]	?	-99*	.	?
CC(C)c1ccc(NC2=NCC(=O)N2Cc2cccs2)cc1	?	?	-60*	?	20%
Cc1ccnc(NS(=O)(=O)c2ccc(NS(=O)(=O)c3ccc(Br)cc3)cc2)n1	.	.	-14	-15%	18%
Cc1cc([N+](=O)[O-])ccc1NC(=O)Nc1ccc(F)cc1F	?	?	?	3.5µM*	?
CC1(C)Cc2ccccc2C(c2cc3ccccc3oc2=O)=N1	1%	-1%	-70*	-11%	-16%
COC(=O)c1ccc(OC)c(CSc2nnc(COc3ccc(OC)cc3)o2)c1	?	?	-21	?	?
O=C(c1ccccc1)c1ccc(OCC(O)CN2CCCCC2)cc1 (centres undefined)	-18%	-6%	40	?	-15%
COc1ccc([C@@H]2CNC(=O)C2)cc1OC1CCCC1	-39%	.	.	.	0%
COc1ccc(CCN(C)C(=O)C(CCSC)NC(=O)c2ccco2)cc1OC (centres undefined)	.	.	56	12%	-17%
Cc1ccc(C)c(NC(=O)CSc2nnc(CCCCCNC(=O)OC(C)(C)C)o2)c1	-3%	6%	71	8%	16µM*
N#CC1=C(N)SC(N)=C(C#N)C1c1cccc(Oc2ccccc2)c1	-6%	12%	-27	?	.
COc1ccc(CN2CCC(C(=O)Nc3ccc(Oc4ccccc4)nc3)CC2)cc1F	?	?	-70*	2.5µM*	?
SMILES	Marburg entry inh	Lassa entry inh	HCMV antiviral	HCV inh	FMDV antiviral
Clc1ccc(Nc2nnc(Cc3ccncc3)c3ccccc23)cc1	.	.	3	.	.
Fc1cccc(Oc2ccc3c(-c4ccccc4F)noc3n2)c1	.	.	-25	.	.
CCN(CC)CCCN=Cc1c(O)n(CCc2ccc(OC)c(OC)c2)c(=O)[nH]c1=O	6%	9%	3	-6%	-21%
COCCn1cnc2cnc(Nc3cc(OC)c(OC)c(OC)c3)cc21	.	.	30	.	.
COCCCn1c(SCC(=O)Nc2ccc(C)cc2)nc2ccccc2c1=O	-14%[46.1 µM]	0%	-71*	4%	1%
C=CC1(O)C(OC)=CC2C(=O)C1C(c1ccccc1)C2C (centres undefined)	14%[14.2 µM]	?	.	.	.
